A short description of assay [1]: ATG_NFI_CIS: Attagene CIS-FACTORIAL HepG2 Assay for human Nuclear Factor I (NFI) (AID 2282989). The settings on record: HepG2 cis-regulatory reporter, NFI response element transcription; actives raise or lower the signal. An outline of the steps: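 Endogenous TF activity in HepG2 cells transiently transfected with cis-element-driven multiplexed reporter units, read 24 h after dosing. Reporter mRNA quantified by RT-PCR, 6-FAM labelling, HpaI digestion and capillary electrophoresis; bidirectional fit versus DMSO.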

Assay [2] deals with Myc proto-oncogene protein (Homo sapiens) (UniProt P01106). Kind of assay: ATG_Myc_CIS: Attagene CIS-FACTORIAL HepG2 Assay for human Myelocytomatosis (Myc) Proto-Oncogene Transcription Factor (AID 2282990). To be noted: HepG2, Attagene cis-reporter transcription factor activity; actives raise or lower the signal. An outline of the steps: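 HepG2, transient MRTU transfection (cis promoters, endogenous TFs); 24 h dosing; TriZol RNA → oligo(dT) RT → PCR → 6-FAM primer extension → HpaI cut → CE. Bidirectional fit vs DMSO.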

Assay [3] is described as follows: ATG_NRF2_ARE_CIS: Attagene CIS-FACTORIAL HepG2 Assay for human Nuclear Factor Erythroid 2 Related Factor 2 (NFR2) response to Antioxidant Response Elements (ARE) (AID 2282992).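 For AC50: reporter mRNA level measured by RT-PCR and capillary electrophoresis fluorescence.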 The settings on record: HepG2 Attagene ARE/NRF2 reporter, transcription factor activity; actives raise or lower the signal. An outline of the steps:
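Using transiently transfected HepG2 cells exposed for 24 h, reporter mRNA levels were determined by RT-PCR with fluorescent primer extension and capillary electrophoresis, analysed for gain or loss of signal against DMSO.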

Assay [4] can be described thus: ATG_Oct_MLP_CIS: Attagene CIS-FACTORIAL HepG2 Assay for human Octamer-Binding Transcription Factor (Oct) (AID 2282993). The settings on record: HepG2 Attagene cis-factorial Oct reporter, mRNA; actives raise or lower the signal. In short, it runs like this:
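HepG2 cells transiently transfected with cis-element-driven reporter transcription units (endogenous TF activity); 24 h compound exposure. Reporter mRNA quantified by RT-PCR, 6-FAM labelling, HpaI digestion and capillary electrophoresis; bidirectional fit versus DMSO baseline.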

Assay [5] addresses Cellular tumor antigen p53 (Homo sapiens) (UniProt P04637). Kind of assay: ATG_p53_CIS: Attagene CIS-FACTORIAL HepG2 Assay for human p53 Transcription Factor (AID 2282994). To be noted: HepG2 p53 cis-element reporter, Attagene mRNA; actives raise or lower the signal. In short, it runs like this:
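In HepG2 cells, reporter transcription units under cis-regulatory promoters were transiently introduced. Following 24 h treatment, RNA was processed to labelled, digested cDNA fragments read by capillary electrophoresis; fitting was bidirectional versus DMSO.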

Assay [6] can be described thus: BSK_3C_TissueFactor: BioMAP Diversity Plus: 3C Assay for Tissue Factor Biomarker Activity (AID 2282997). The settings on record: BioMAP 3C HUVEC, tissue factor biomarker readout; actives raise or lower the signal. In short, it runs like this: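 Cells used were primary human umbilical vein endothelial cells. They were dosed with chemical, and after 24 h Tissue Factor was quantified by ELISA. Curves were fitted bidirectionally with DMSO as baseline.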

Assay [7] is described as follows: BSK_3C_uPAR: BioMAP Diversity Plus: 3C Assay for Urokinase-type plasminogen activator receptor (uPAR) Biomarker Activity (AID 2282998). The settings on record: BioMAP 3C HUVEC, uPAR biomarker ELISA; actives raise or lower the signal. In short, it runs like this:
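Primary human umbilical vein endothelial cells, 3C system; surface uPAR measured by ELISA 24 h after dosing. Cytotoxicity via SRB total protein in parallel cultures; bidirectional fit against DMSO.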
On the technique in general: In an ELISA, binding on a coated surface is turned into a signal by an enzyme label.

Assay [8] is described as follows: BSK_3C_VCAM1: BioMAP Diversity Plus: 3C Assay for Vascular cell adhesion molecule 1 (VCAM1) Biomarker Activity (AID 2282999). The settings on record: BioMAP 3C HUVEC, VCAM1 ELISA, cytokine-stimulated; actives raise or lower the signal. In short, it runs like this:
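Activity fitted in both directions relative to DMSO, with ELISA measurement of the surface marker on primary HUVEC (3C) at 24 h post-treatment; parallel SRB staining (0.1% SRB, TCA-fixed, 560 nm) flagged overt cytotoxicity.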

Assay [9] is described as follows: BSK_4H_Eotaxin3: BioMAP Diversity Plus: 4H Assay for Eotaxin 3 Biomarker Activity (AID 2283000). To be noted: primary human endothelial cells (HUVEC); actives raise or lower the signal. In short, it runs like this:
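Endothelial primary cells (human umbilical vein) exposed to compound for 24 h. ELISA detection of Eotaxin-3.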

In general, AC50 refers to the midpoint of the concentration-response curve, whichever way the signal moves.

Activity calls are given as the source filed them. Rule for the calls: active = hit-call score of the fitted dose curve at least 0.9, where 1 is the maximum; inactive = score below 0.9.

Myc proto-oncogene protein (Homo sapiens), sequence (P01106 whole entry, looked up): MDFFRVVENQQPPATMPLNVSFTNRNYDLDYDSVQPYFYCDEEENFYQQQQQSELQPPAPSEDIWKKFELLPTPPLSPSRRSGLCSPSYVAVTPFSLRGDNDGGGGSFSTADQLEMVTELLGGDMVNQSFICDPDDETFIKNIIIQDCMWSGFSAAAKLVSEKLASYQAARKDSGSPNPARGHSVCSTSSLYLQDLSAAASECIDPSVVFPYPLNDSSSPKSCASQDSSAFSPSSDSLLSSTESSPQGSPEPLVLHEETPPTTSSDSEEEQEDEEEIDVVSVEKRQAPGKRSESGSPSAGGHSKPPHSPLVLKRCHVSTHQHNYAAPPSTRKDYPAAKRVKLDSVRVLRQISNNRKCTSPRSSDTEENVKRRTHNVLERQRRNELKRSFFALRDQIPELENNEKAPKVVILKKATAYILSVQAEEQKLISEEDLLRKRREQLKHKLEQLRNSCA
Cellular tumor antigen p53 (Homo sapiens), sequence (P04637 whole entry, looked up, the tested form may be a part): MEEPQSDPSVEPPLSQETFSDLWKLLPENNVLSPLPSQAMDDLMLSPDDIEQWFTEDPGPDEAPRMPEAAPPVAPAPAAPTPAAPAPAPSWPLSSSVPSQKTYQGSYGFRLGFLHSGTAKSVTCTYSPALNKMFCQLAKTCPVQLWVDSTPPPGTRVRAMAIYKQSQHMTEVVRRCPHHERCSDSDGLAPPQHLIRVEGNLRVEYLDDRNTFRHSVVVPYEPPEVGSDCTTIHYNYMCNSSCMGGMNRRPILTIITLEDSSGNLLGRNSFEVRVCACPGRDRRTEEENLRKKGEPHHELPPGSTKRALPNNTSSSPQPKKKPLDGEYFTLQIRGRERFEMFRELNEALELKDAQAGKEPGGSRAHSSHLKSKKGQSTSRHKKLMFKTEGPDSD

As to `CCO[Si](CCCNC(N)=O)(OCC)OCC`, the molecule was called inactive in assay [1], in [2], in assay [3], in assay [4], in assay [5] and in assay [6]. Further, the result in assay [7], in assay [8] and in assay [9] was inactive.

For the molecule `CC(C)(C)c1csc(-c2cc3cc(OCc4ccccc4CC(=O)O)ccc3o2)n1`, the molecule was called inactive in [1], in assay [2] and in assay [5]. In addition, the AC50 was 8.91 µM (active) in assay [3]; 33.4 µM (active) in [4]; 35.7 µM (active) in assay [6]; 29.8 µM (active) in assay [8]; 22.4 µM (active) in [9].

As for `CCCOC(=O)c1cc(O)c(O)c(O)c1`, the call in assay [1], in assay [2], in [4], in [5], in assay [6] and in assay [7] was inactive. The result in assay [8] and in assay [9] was inactive. In [3], the half-maximal activity concentration (AC50) was 5.91 µM (active).

(Values after PubChem BioAssay (EPA / NIEHS).)
